Laboratory results published in the supplement of paper PMC13380429.

What follows are compounds tested on Vero E6 infected with SARS-CoV-2 (assay: morphology score (similarity to uninfected cells); higher = more like uninfected cells). Details: 24 h.

Row | Compound | morphology score
1 | CC(C)(C)c1cc(C=C(C#N)C#N)cc(C(C)(C)C)c1O [tyrphostin-A9] (0.833333 µM) | 0.116
2 | CNC[C@@H]1CC[C@@H](N)[C@@H](O[C@H]2[C@H](O)[C@@H](O[C@H]3OC[C@](C)(O)[C@H](NC)[C@H]3O)[C@H](N)C[C@@H]2N)O1 [micronomicin] (10 µM) | 0.0697
3 | Nc1ncnc2c1c(-c1ccc(Cl)cc1)nn2-c1cccc(-c2cnnn2Cc2cccc(-c3ccccc3)c2)c1 (10 µM) | -0.00803
4 | Oc1ccc2c3c1O[C@H]1[C@@H](O)CC[C@@]4(O)[C@@H](C2)N(CC2CCC2)CC[C@]314 [nalbuphine] (10 µM) | -0.0532

These compounds were tested on Vero E6 infected with SARS-CoV-2 (assay: SARS-CoV-2 infection rate relative to infected DMSO; higher = more infection, active = 60 or less). Details: 24 h.

Row | Compound | SARS-CoV-2 infection rate
5 | Cc1ccccc1C(c1ccccc1C)N1C2CCC1CC(O)(c1ccccc1)C2 (stereo not drawn) (10 µM) | 85% (inactive)
6 | CC[C@@H](CO)NC(=O)[C@@H]1C=C2c3cccc4[nH]cc(c34)C[C@H]2N(C)C1 [methylergometrine] (10 µM) | 96.5% (inactive)
7 | CN1C(=O)N(C)C2C1N(C)C(=O)N2C (stereo not drawn) [mebicar] (10 µM) | 107% (inactive)
8 | C[N+]1(C)CCCC(OC(=O)C(O)(c2ccccc2)c2ccccc2)C1 (stereo not drawn) [mepenzolate] (10 µM) | 105% (inactive)
9 | CC(=O)SC[C@@H](Cc1ccccc1)C(=O)NCC(=O)OCc1ccccc1 (racemic) [racecadotril] (10 µM) | 110% (inactive)
10 | CC(Cc1ccccc1)(NC(=O)CN)c1ccccc1 (stereo not drawn) [remacemide] (10 µM) | 113% (inactive)
11 | CC(=O)Oc1ccccc1C(=O)O [aspirin] (10 µM) | 98% (inactive)
12 | NCc1ccc(S(N)(=O)=O)cc1 [mafenide] (10 µM) | 91% (inactive)
13 | C[N+](C)(CCOc1ccccc1)Cc1ccccc1 [bephenium-hydroxynaphthoate] (10 µM) | 94.5% (inactive)
14 | CCOC(=O)c1ccc(OC(=O)CCCCCNC(=N)N)cc1 [gabexate] (10 µM) | 102% (inactive)
15 | COc1ccccc1N1CCN(CC(O)COc2cc(OC)c(OC)c(OC)c2)CC1 (stereo not drawn) [enciprazine] (10 µM) | 110% (inactive)
16 | CCOC(=O)COc1ccc2c(=O)cc(-c3ccccc3)oc2c1 [efloxate] (10 µM) | 96.5% (inactive)
17 | CCOC(=O)Nc1ccc2c(c1)N(C(=O)CCN1CCOCC1)c1ccccc1S2 [moracizine] (10 µM) | 112% (inactive)
18 | CC(C)N(CCCNC(=O)Nc1ccc(C(C)(C)C)cc1)C[C@H]1O[C@@H](n2cc(Br)c3c(N)ncnc32)[C@H](O)[C@@H]1O (10 µM) | 120% (inactive)
19 | O=C(O)[C@H](O)c1ccccc1 [mandelic-acid] (10 µM) | 114% (inactive)
20 | CCOC(=O)Nc1nc2ccccc2[nH]1 [lobendazole] (10 µM) | 101% (inactive)
21 | O=C(NS(=O)(=O)c1ccc(Br)s1)c1ccc(Cl)cc1Cl [tasisulam] (10 µM) | 109% (inactive)
22 | N=C(N)c1ccc(/N=N/Nc2ccc(C(=N)N)cc2)cc1 [diminazene-aceturate] (10 µM) | 86% (inactive)
23 | COc1ccccc1N1CCN(CCN2C(=O)CC3(CCCC3)CC2=O)CC1 (10 µM) | 116% (inactive)
24 | O=C(CNC(=O)c1ccc(Cl)cc1)NO [benurestat] (10 µM) | 114% (inactive)

Row | Compound | SARS-CoV-2 infection rate
25 | Cc1ccccc1-n1c(Cn2nc(-c3cccc(O)c3)c3c(N)ncnc32)nc2cccc(C)c2c1=O (10 µM) | 126% (inactive)
26 | N[C@H]1CCN(O)C1=O (10 µM) | 99.2% (inactive)
27 | CCOC(=O)/C=C(C)/C=C/C=C(C)/C=C/c1c(C)cc(OC)c(C)c1C [etretinate] (10 µM) | 92.5% (inactive)
28 | Cc1nc2ccc(-n3ncc(C(=O)c4cc5ccccc5[nH]4)c3N)cc2[nH]1 (0.833333 µM) | 101% (inactive)
29 | CCOC(=O)[C@H](CCc1ccccc1)N[C@@H](C)C(=O)N1[C@H](C(=O)O)C[C@@H]2CCC[C@@H]21 [ramipril] (10 µM) | 98.5% (inactive)
30 | Cc1ccc(-c2c(-c3nn(C)c4ncnc(N5CC[C@H](N6CCCCC6)C5)c34)cnn2C)cc1 (10 µM) | 100% (inactive)
31 | COCCCOc1ccnc(C[S+]([O-])c2nc3ccccc3[nH]2)c1C (stereo not drawn) [rabeprazole] (10 µM) | 106% (inactive)
32 | Ic1cc(-c2ccccc2)ncn1 [4-iodo-6-phenylpyrimidine] (10 µM) | 81.5% (inactive)
33 | Cn1cc(CCn2cnc(-c3cnn(C)c3)c2-c2ccc(C#N)cc2)cn1 (10 µM) | 97% (inactive)
34 | CC(C)(Oc1ccc(Cl)cc1)C(=O)N1CSCC1C(=O)O (stereo not drawn) [timofibrate] (10 µM) | 106% (inactive)
35 | O=C(Nc1cccc2cccnc12)c1ccc(N2C(=O)[C@@H]3[C@H](C2=O)[C@H]2C=C[C@@H]3C2)cc1 (10 µM) | 102% (inactive)
36 | CCCNC(=O)N1N=C(c2ccc(N)cc2)c2cc3c(cc2C1C)OCO3 (stereo not drawn) (10 µM) | 96.5% (inactive)
37 | NC[C@H]1O[C@H](O[C@H]2[C@H](O[C@@H]3O[C@H](CO)[C@@H](O)[C@H]3O)[C@@H](O)[C@H](N)C[C@@H]2N)[C@H](N)[C@@H](O)[C@@H]1O [ribostamycin-sulfate] (10 µM) | 105% (inactive)
38 | CC(COc1ccccc1Cc1ccccc1)N1CCCCC1 (stereo not drawn) [benproperine] (10 µM) | 79% (inactive)
39 | CN1CCN(S(=O)(=O)c2ccc(-c3cnc(N)c(C(=O)Nc4cccnc4)n3)cc2)CC1 (0.833333 µM) | 99% (inactive)
40 | CC(C)(C)c1cc(C=C(C#N)C#N)cc(C(C)(C)C)c1O [tyrphostin-A9] (0.833333 µM) | 80.5% (inactive)
41 | CNC[C@@H]1CC[C@@H](N)[C@@H](O[C@H]2[C@H](O)[C@@H](O[C@H]3OC[C@](C)(O)[C@H](NC)[C@H]3O)[C@H](N)C[C@@H]2N)O1 [micronomicin] (10 µM) | 96% (inactive)
42 | Nc1ncnc2c1c(-c1ccc(Cl)cc1)nn2-c1cccc(-c2cnnn2Cc2cccc(-c3ccccc3)c2)c1 (10 µM) | 104% (inactive)
43 | Oc1ccc2c3c1O[C@H]1[C@@H](O)CC[C@@]4(O)[C@@H](C2)N(CC2CCC2)CC[C@]314 [nalbuphine] (10 µM) | 114% (inactive)
